Among all 52,000 compounds or so, about 4,300 (8.3%) were called active. Many of the other results were omitted from the sample, so actives are more common in it than they were. Unmarked numbers belong to inactive results. Rule as the data show it: active = survival mostly below about 52% (no sharp cut-off); inactive = mostly above about 56%.
These molecules were tested on DeltatarO mutant (assay: growth inhibition of S. aureus wild type versus tarO mutant, primary screen, teichoic acid synthesis inhibitors, RN4220, OD600 (AID 463173)). Details: OD600, 18 h, hits give low values, screened at 18.75 µg/mL (by protocol).
With `CCOc1ccc(C(CC(=O)Nc2cc(C)c(Cl)cc2OC)N2Cc3ccccc3C2=O)cc1OC` (stereo not given) the survival was 70%. `Cc1ccccc1-c1nnc(CN2CCN(c3cccc(C)c3C)CC2)o1` showed a survival of 61%. Work on `COc1ccc(N2CCN(C(=O)c3ccc4c(c3)N(Cc3cc(C)ccc3C)C(=O)c3ccccc3S4=O)CC2)cc1` (stereo not given) yielded a survival of 85%. With `Cc1ccc2oc(=O)c3cnn(CC(=O)N4CCN(c5cccc(C(F)(F)F)c5)CC4)c3c2c1` the survival was 87%. Work on `Cc1cccc(C)c1Nc1c(-c2ccccn2)nc2ccc(Cl)cn12` yielded a survival of 135%. In the case of `CC1CCN(c2nc3ccccc3nc2SCC(=O)Nc2ccccc2C(C)C)CC1`, the survival is reported as -1% (active). `Cc1cccc(NC(=O)C2CCCN(S(=O)(=O)c3c(C)noc3/C=C/N(C)C)C2)c1C` (stereo not given) was tested, and the survival was 84%. In the case of `Cc1cccc(C)c1NC(=O)C(c1ccccc1)N(Cc1ccco1)C(=O)Cn1nnc2ccccc21` (stereo not given), the survival is reported as 74%. Work on `COc1ccc(CNC(=O)CN(c2ccc(C)cc2)S(=O)(=O)c2c(C)n[nH]c2C)cc1` yielded a survival of 85%. `N#CC(C#N)=CC1=C(N2CCCC2)CCCC1` showed a survival of 89%. `O=C(COCc1cc(-c2ccc(F)cc2)on1)Nc1cc(Cl)cc(Cl)c1` was tested, and the survival was 144%. In the case of `CCN(CC)CCNC(=O)c1ccc(CSc2nc3ccncc3n2Cc2cccc(F)c2)cc1`, the survival is reported as 92%. `CCC(=O)N1CCc2cc(S(=O)(=O)NC(CC(C)C)C(=O)Nc3ccc(CC)cc3)ccc21` (stereo not given) was tested, and the survival was 60% (active). For `Cc1ccc2[nH]cc(C(c3ccccc3)c3ccc(Cl)s3)c2c1` (stereo not given), the survival was 10% (active). For `COc1ccc(-n2nc(C(=O)Nc3ccc(C)cn3)c3c4ccccc4n(C)c3c2=O)cc1Cl`, the survival was 98%. With `COc1ccccc1-c1cc2nc(C)c(CCC(=O)NCCc3cccc(C)c3)c(C)n2n1` the survival was 55%. With `Cc1ccc2oc(-c3ccc(Cl)c(NC(=O)c4ccc(-c5ccccc5[N+](=O)[O-])o4)c3)nc2c1` the survival was 74%. In the case of `CCn1cc(C(=O)Nc2cccc(Cl)c2)c2cc(OC)c(OC)cc2c1=O`, the survival is reported as 46% (active). With `Cc1cc(C)cc(NC(=O)N2CCC(NC(=O)C3CCCCC3)CC2)c1` the survival was 92%. `CCOC(=O)c1ccccc1NC(=O)Cc1c(C(=O)O)c(C)cn1C` was tested, and the survival was 17% (active). `COCCCNC(=O)CSc1nc2cc3c(cc2c(=O)n1CCCC(=O)NCc1ccc2c(c1)OCO2)OCO3` showed a survival of 84%. `Cc1cccn2c(=O)c(C(=O)NCCc3ccc(S(N)(=O)=O)cc3)c(O)nc12` gave a survival of 51%. With `COc1ccc(CCNc2nc(-c3ccc(C)cc3)cc(C(F)F)n2)cc1OC` the survival was 87%. `Cc1ccc(NC(=O)/C=C/c2ccccc2Cl)cc1Cl` gave a survival of 67%. `Cc1ccccc1OC(=O)c1snnc1C` was tested, and the survival was 90%. `Cc1cc(C)c(OCC(=O)Nc2cccc(-c3nc4ncccc4o3)c2)c(Br)c1` was tested, and the survival was 4% (active). In the case of `CCc1cccc(C)c1NC(=O)Cn1nc(C)c2nn(-c3ccc(Cl)cc3)c(C)c2c1=O`, the survival is reported as 124%. `CCNc1nc2c(c(=O)n(C)c(=O)n2C)n1CC(O)COc1ccccc1` (stereo not given) was tested, and the survival was 61%. In the case of `CCOC(=O)c1ccc(Nc2cc(-c3ccccc3)nc(C)n2)cc1`, the survival is reported as 50%. Work on `COc1ccccc1CNC(=O)c1cc2c(s1)-c1ccc(Cl)cc1SC2` yielded a survival of 79%. For `Cc1cc(Cl)nc(-c2ccccc2)n1`, the survival was 91%. With `CCC(=O)N1CCc2cc(Br)cc(S(=O)(=O)N3CCC(C(=O)Nc4ccccc4F)CC3)c21` the survival was 43% (active). `CCCCOC(=O)c1ccc(NC(=O)c2ccc3c(c2)CCN3S(=O)(=O)c2ccccc2)cc1` gave a survival of 57%. `COc1ccc(-c2[nH]ncc2C(=O)NCc2cccc(Cl)c2)cc1` showed a survival of 62%. For `O=C(Nc1cccc(-c2nc3ccccc3o2)c1)C(F)(F)F`, the survival was 61%. With `Cc1ccccc1C(=O)OCc1cc(=O)n2c(C)csc2n1` the survival was 109%. Work on `Cc1cccc(OCC(=O)Nc2ccc3c(c2)N(C)C(=O)c2ccccc2S3)c1` yielded a survival of 73%. `Cc1ccccc1Cn1c(CN2CCC(C(=O)NCc3ccc(Cl)cc3)CC2)cc2ccccc21` was tested, and the survival was 67%. Molecule `Cc1ccc2c(c1)c(=O)c1ccccc1n2CCCC(=O)Nc1cc(Cl)ccc1C` has a survival of 113%. `COc1ccc(CC(=O)Nc2ccc3nc(Nc4cccc(Cl)c4)cc(C)c3c2)cc1` was tested, and the survival was 98%. For `Cn1c(=O)c2c(-c3ccccc3)n3c4ccccc4nc(-c4ccccc4)c3c2n(C)c1=O`, the survival was 82%. `Cn1nc(C(=O)N2CCN(c3ccc(F)cc3)CC2)c2c1-c1ccccc1SC2` was tested, and the survival was 77%. `CCc1ccc(-n2c(=O)c3c4c(sc3n(CC(=O)c3ccc(F)cc3)c2=O)CCC4)cc1` was tested, and the survival was 81%. `CCCCn1c2ccc(F)cc2c2nnc(SCCN(CC)CC)nc21` gave a survival of 178%. In the case of `Cc1ccc(-c2nc3cc(C(C)C)ccc3o2)cc1NC(=O)c1cc2ccccc2o1`, the survival is reported as 19% (active). With `Cc1ccc(Cc2c(C)nc3nc(SCC(=O)NC4CCC(C)CC4)nn3c2C)cc1` (stereo not given) the survival was 131%. `Cc1cccc(-n2c(SCc3nc(-c4ccccc4C)no3)nnc2-c2ccccc2)c1` gave a survival of 74%. `COC(=O)c1cc2sccc2n1Cc1ccc(F)cc1` gave a survival of 124%. For `CC(=O)c1ccc(NC(=O)c2ccc(-c3ccc(Cl)cc3)o2)cc1`, the survival was 92%. `O=C(NCc1cccc(Cl)c1)c1ccc2c(Cl)c3c(nc2c1)CCCC3` was tested, and the survival was 48%. `Cc1ccc(C(C)C)c(OCC(=O)Nc2ccc(O)c(-c3nc4cc(Cl)ccc4o3)c2)c1` was tested, and the survival was 73%. For `C=CCc1cccc2cc(C(=O)Nc3ccc(F)cc3)c(=O)oc12`, the survival was 44% (active). In the case of `CC(C)CNc1ncnc2onc(-c3ccc(Cl)cc3)c12`, the survival is reported as 71%. `CCN(C(=O)CN(C)S(=O)(=O)c1ccc2c(c1)c(=O)n(C)c(=O)n2C)c1ccc(OC)cc1` gave a survival of 90%. For `Cc1ccc(-c2nc(-c3cccs3)c(-c3cccs3)[nH]2)cc1`, the survival was 62%. `Cc1ccc(NC(=O)CSc2nc3ccccc3n2CC(=O)N2CCC(C)CC2)cc1C` was tested, and the survival was 17% (active). Work on `CSc1ccc(C2c3[nH]c4ccccc4c3CCN2C(=O)CCc2ccccc2)cc1` (stereo not given) yielded a survival of 87%. `CCOc1ccc(CC(=O)Nc2ccc3nc(N4CCCCC4)cc(C)c3c2)cc1OCC` was tested, and the survival was 92%. In the case of `O=C1CSC(N(c2ccccc2)c2ccccc2)=N1`, the survival is reported as 96%. Molecule `COc1ccc(OC)c(C2c3c(-c4ccc(Br)cc4)n[nH]c3C(=O)N2c2ccc(Cl)cc2)c1` (stereo not given) has a survival of 89%. `CC(C)CCN(Cc1ccco1)C(=O)c1cc2c(Cl)nc3ccccc3c2s1` was tested, and the survival was 68%. Work on `Cc1ccc2c(=O)c(C(=O)c3ccc(F)cc3)cn(CC(=O)NCc3ccccc3)c2n1` yielded a survival of 82%. With `COc1ccc(OC)c(CCNC(=O)CCn2c(=O)c3cccn3c3ccc(F)cc32)c1` the survival was 58%. For `CC(=O)Oc1ccc(Nc2nc3nonc3nc2Nc2ccccc2)cc1`, the survival was 83%. In the case of `Cc1ccc(S(=O)(=O)c2nc(-c3cccc(C)c3)oc2N2CCCCC2)cc1`, the survival is reported as 6% (active). For `Cc1ccc2nc(-c3ccsc3)c(Nc3ccc(C(C)C)cc3)n2c1`, the survival was 124%. With `CCOC(=O)c1c(C)oc2ccc(N(C(=O)c3ccncc3)S(=O)(=O)c3ccc(F)cc3C)cc12` the survival was 79%. With `Cc1ccn2c(Nc3ccccc3C)c(-c3ccccn3)nc2c1` the survival was 11% (active). For `COc1ccc(CCNC(=O)c2cc3c(s2)-c2ccccc2OC3)cc1OC`, the survival was 49%. `Cc1ccc(NS(=O)(=O)c2ccc3nc(-c4ccccc4)[nH]c3c2)c(Br)c1` gave a survival of 79%. `CCOC(=O)Cn1c(=O)n(-c2ccccc2OC)c2nc(-c3cccc(F)c3)nc(C(N)=O)c21` gave a survival of 64%. Work on `CCN=C1Sc2nc3ccc(OCC)cc3cc2CN1CCOC` yielded a survival of 104%. With `CN(Cc1ccccc1)S(=O)(=O)c1nnc(NC(=O)c2ccccc2Cl)s1` the survival was 29% (active). `O=S(=O)(c1ccc(Cl)cc1)c1nc(-c2ccco2)oc1SCc1ccccc1F` gave a survival of 62%. `COc1ccc(NC(=O)c2ccco2)cc1NC(=O)COc1ccc(C)c(C)c1` gave a survival of 49%. `CCOC(=O)c1c(NC(=O)COc2ccc(OC)cc2)sc(C(=O)N(CC)CC)c1C` was tested, and the survival was 3% (active). For `COc1ccc(C(=O)Nc2nnc(S(=O)(=O)N3CCN(c4ccc(F)cc4)CC3)s2)cc1`, the survival was 56%. For `Cc1ccc2nc(-c3ccc(O)cc3)c(Nc3ccc(Cl)cc3)n2c1`, the survival was 59%. `CCN(CC)S(=O)(=O)c1cc(-c2ccc(=O)n(C(C)C(=O)Nc3cccc(C#N)c3)n2)ccc1C` (stereo not given) gave a survival of 56%. Work on `N#CN=C(N)CSc1nc(-c2ccccc2)cc(-c2ccccc2)c1C#N` yielded a survival of 56%. `Cc1ccc(-c2cc(NC(=O)C(C)Oc3ccc(C)c(C)c3)on2)cc1` (stereo not given) was tested, and the survival was 93%. With `Cc1ccc(OCC(=O)Nc2ccc(S(=O)(=O)Nc3ncccn3)cc2)c(C(C)(C)C)c1` the survival was 47% (active). Work on `CCOC(=O)CSc1nc2cc3c(cc2c(=O)n1CCCCCC(=O)NCc1ccc(OC)cc1)OCO3` yielded a survival of 72%. Molecule `NNC(=O)CSc1c(-c2cccs2)[nH]c2ccccc12` has a survival of 84%. `CC(=O)Nc1cc(-c2nc3cc(Cl)ccc3o2)ccc1C` was tested, and the survival was 51%. For `Cc1ccc(CSc2oc(-c3ccco3)nc2S(=O)(=O)c2ccc(C)cc2)cc1`, the survival was 62%. For `Cc1ccc(NC(=O)/C(C#N)=C/c2ccccc2Cl)cc1C`, the survival was 34% (active). `N#Cc1nc(-c2ccc(COc3ccc(Cl)cc3)o2)oc1N1CCC(C(N)=O)CC1` was tested, and the survival was 34% (active). Work on `Cc1cccc(Cn2cc(S(=O)(=O)c3cccc(C)c3)c(=O)c3cc(F)c(N4CCOCC4)cc32)c1` yielded a survival of 76%. With `Cc1ccc2c(=O)cc(C(=O)NCc3ccccc3)oc2c1` the survival was 39% (active). Work on `Cc1nc(-c2ccc(S(=O)(=O)N3CCN(c4cccc(C(F)(F)F)c4)CC3)cc2)co1` yielded a survival of 67%. With `Cc1ccc(-c2noc(CCCC(=O)NCc3ccco3)n2)cc1` the survival was 53%. In the case of `O=C(CCCn1c(=O)c2cccn2c2ccc(F)cc21)NCCc1ccccc1`, the survival is reported as 47% (active). Molecule `CCOc1ccc(CNC(=O)c2ccc3c(c2)nc2n3CCOC2)cc1` has a survival of 90%. In the case of `O=C(NC1CCCC1)c1ccc(CSc2nc3cccnc3n2Cc2ccccc2F)cc1`, the survival is reported as 37% (active). In the case of `Cc1cc(OCC(=O)N(Cc2ccc(N(C)C)cc2)C2CCS(=O)(=O)C2)cc(C)c1Cl` (stereo not given), the survival is reported as 97%. Work on `CC(C)c1nnc(N2C(=O)c3oc4ccccc4c(=O)c3C2c2cccc(O)c2)s1` (stereo not given) yielded a survival of 62%. `Cc1ccc(S(=O)(=O)c2nc(-c3cccc(C)c3)oc2N2CCN(c3ccccc3)CC2)cc1` was tested, and the survival was 114%. For `Cc1ccc(-n2c(=O)c3ccccc3n(CC(=O)Nc3cccc(C(F)(F)F)c3)c2=O)cc1`, the survival was 63%. `CCOC(=O)c1cnc2cc(Cl)c(OC)cc2c1Nc1ccc(Br)cc1C` was tested, and the survival was 102%.
